Measured values published in PubChem BioAssay (Tox21).
Inconclusive results are not listed. Where a call stands in place of a potency, no number is given. Activity calls are given as the source filed them. Calls come from the whole dose curve; as a rule, active = well fitted cell-killing curve with a large enough effect in the repeat runs; inconclusive = weak or mixed curves, or effect the other way; inactive = flat fitted curve, though single readings scatter.

How the values were obtained:
[1] = cAMP Responsive Elements (CRE) small molecule antagonists, cell-based qHTS assay: qHTS cell viability counter screen (AID 2060913); note: nearly all actives have a fitted effect of over 40% in size
Method in brief: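 HEK293T CRE-bla, 2,000 cells/well, 18 h preincubation; cpd in DMSO + NKH477 0.25 uM final, 3 h 37 C/5% CO2; LiveBLAzer 2 h RT, then CellTiter-Glo 30 min RT, luminescence.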

[2] = cAMP Responsive Elements (CRE) small molecule agonists, cell-based qHTS assay: qHTS cell viability counter screen (AID 2060914);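 note: viability read after 3 h of compound exposure; nearly all actives have a fitted effect of over 50% in size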
Method in brief: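 Cells are seeded and incubated 18 h, treated with compounds in DMSO for 3 h, read for the bla reporter, then given CellTiter-Glo; luminescence is measured after 30 min at room temperature.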
Potency is the fitted concentration of half-maximal effect.

Row | Compound | Potency [1] | Potency [2]
1 | CCCCOCCO | inactive | inactive
2 | Cc1cc(C)nc(NS(=O)(=O)c2ccc(N)cc2)n1 | inactive | inactive
3 | Cc1c(Nc2ncccc2C(=O)O)cccc1C(F)(F)F | inactive | inactive
4 | [O]=[Zr] | inactive | inactive
5 | CCOC(=O)C(C)Oc1ccc(Oc2nc3ccc(Cl)cc3o2)cc1 (stereo not given) | inactive | inactive
6 | CCCCCOc1ccccc1/C(=C\SC)n1ccnc1 | inactive | inactive
7 | C=C(C)C(=O)OCCOP(=O)(O)O | inactive | inactive
8 | C=C(C)CC(C)(C)C | inactive | inactive
9 | C=CC(=O)OCC[N+](C)(C)C | inactive | inactive
10 | OC1C(O)C(O)C(O)C(O)C1O (stereo not given) | inactive | inactive
11 | CCOc1nc2cccc(C(=O)O)c2n1Cc1ccc(-c2ccccc2-c2nn[nH]n2)cc1 | inactive | inactive
12 | CC(O)CC(C)O (stereo not given) | inactive | inactive
13 | CCC(C)c1cc([N+](=O)[O-])cc([N+](=O)[O-])c1OC(=O)OC(C)C (stereo not given) | inactive | inactive
14 | CC(C)(C#N)c1cc(Cn2cncn2)cc(C(C)(C)C#N)c1 | inactive | inactive
15 | Cc1c(C(C)C)c(=O)n(-c2ccccc2)n1C | inactive | inactive
16 | CCC(C)COC(C)=O (stereo not given) | inactive | inactive
17 | CCCCCCCCCCCCCC(=O)OCC(O)CO (stereo not given) | inactive | inactive
18 | Nc1ccc(S(=O)(=O)NCc2ccccc2)cc1 | inactive | inactive
19 | c1ccc(-c2ccccn2)nc1 | inactive | inactive
20 | CCN1CCC[C@H]1CNC(=O)c1cc(S(N)(=O)=O)ccc1OC | inactive | inactive
21 | CC(Oc1c(Cl)cccc1Cl)C1=NCCN1 (stereo not given) | inactive | inactive
22 | COc1ccc2cccc(CCNC(C)=O)c2c1 | inactive | inactive
23 | CCCSSCCC | inactive | inactive
24 | C[Si](O[Si](C)(C)C)O[Si](C)(C)C | inactive | inactive
25 | Cc1cccc(O)c1 | inactive | inactive
26 | O=C[C@H](O)[C@H](O)[C@H](O)CO | inactive | inactive
27 | [Cl][Bi]([Cl])([c]1ccccc1)([c]1ccccc1)[c]1ccccc1 | 30.5 µM (active) | 43 µM (active)
28 | O[Si](c1ccccc1)(c1ccccc1)c1ccccc1 | inactive | inactive

Row | Compound | Potency [1] | Potency [2]
29 | CC12CCC(CC1)C(C)(C)O2 | inactive | inactive
30 | CN(C)C(=O)Oc1cccc([N+](C)(C)C)c1 | inactive | inactive
31 | O=C(c1ccccc1)c1cc(Cl)ccc1O | inactive | inactive
32 | O=S(=O)(O)c1cc(S(=O)(=O)O)c2c(N=Nc3ccccc3)c(O)ccc2c1 | inactive | inactive
33 | O=C(Nc1ccccc1)c1cc([N+](=O)[O-])ccc1Cl | inactive | inactive
34 | CC(C)(Sc1cc(C(C)(C)C)c(O)c(C(C)(C)C)c1)Sc1cc(C(C)(C)C)c(O)c(C(C)(C)C)c1 | inactive | inactive
35 | CCCCCCCCCCCc1ccccc1 | inactive | inactive
36 | C[C@@]12CCC[C@H]1[C@@H]1CC[C@H]3C[C@@H](O)CC[C@]3(C)[C@H]1CC2 | inactive | inactive
37 | CCOC(=O)c1c(N)sc2c1CCN(Cc1ccccc1)C2 | inactive | inactive
38 | CCCC(=O)C(CC)Sc1ccoc1C (stereo not given) | inactive | inactive
39 | NCCCC(O)(P(=O)(O)O)P(=O)(O)O | inactive | inactive
40 | CC(=O)N[C@@H](CCC(N)=O)C(=O)O | inactive | inactive
41 | CCCCCCCCCCCC[N+](C)(C)CCCS(=O)(=O)[O-] | inactive | inactive
42 | O=C1CC2(CCCC2)CC(=O)N1CCNCC1COc2ccccc2O1 (stereo not given) | inactive | inactive
43 | CC(C)(c1cc(Br)c(O)c(Br)c1)c1cc(Br)c(O)c(Br)c1 | inactive | inactive
44 | CCCCC(CC)COC(=O)CS (stereo not given) | inactive | inactive
45 | CC(C)(C)NSc1nc2ccccc2s1 | inactive | inactive
46 | c1ccc(CC2=NCCN2)cc1 | inactive | inactive
47 | Cc1ccc(O)c(C(=O)c2ccccc2)c1 | inactive | inactive
48 | c1ccc(SSc2ccccc2)cc1 | inactive | inactive
49 | CC/C=C\CC/C=C/CO | inactive | inactive
50 | C[Si](C)(C)C | inactive | inactive
51 | C=C(C)C(=O)OCCC[Si](Cl)(Cl)Cl | inactive | inactive
52 | CC(CCc1ccccc1)NCC(O)c1ccc(O)c(C(N)=O)c1 (stereo not given) | inactive | inactive
53 | CN(C)c1ccc2nc3ccc(=[N+](C)C)cc-3sc2c1 | inactive | inactive
54 | CN(C)C(=O)Nc1ccc(Oc2ccc(Cl)cc2)cc1 | inactive | inactive
55 | Clc1cccc(Cl)c1NC1=NCCN1 | inactive | inactive
